Results published in the supplement of paper PMC7726561.

molecular target: HLA-C*04:01; assay: thermal melting temperature (Tm) of peptide-HLA complex; higher = more thermostable pHLA complex; conditions: C1R-A*02:01
Procedure: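 Endogenous HLA-C*04:01 ligands were detected in the thermostability assays of both the C1R-A*02:01 and C1R-B*07:02 lines. Lysates were heated 10 min at 37-73 °C and pHLA immunoprecipitated with W6/32. Peptides were quantified by DIA-MS and Tm was taken from a logistic sigmoid fit.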

Row | Sequence | thermal melting temperature
1 | IFDRVLTEL | 51.3 °C
2 | RFDESMQVF | 55.9 °C
3 | VFDTAIAHL | 59 °C
4 | SFDLLPREF | 54.7 °C
5 | TFDSTIHF | 55.9 °C
6 | FFEEFGKL | 44.3 °C
7 | NFDNILNSF | 56.8 °C
8 | LFDLGGQYL | 48.8 °C
9 | FYDLYGGEKF | 48.8 °C
10 | AHDVDPIEL | 45.7 °C
11 | VFPKEPVEL | 52.4 °C
12 | KFDPVGEIL | 55.9 °C
13 | SWDIVVQRV | 46.9 °C
14 | SFDPSRTF | 53.7 °C
15 | AWDKEPVLV | 57.8 °C
16 | AWEERETIL | 57.8 °C
17 | FYEPQKGSIYL | 60.5 °C
18 | FLDLTEQEF | 59.8 °C
19 | TFDLTVVSY | 53.5 °C
20 | VFDVTAPNTF | 56.1 °C
21 | TFDPMTRQI | 54.1 °C
22 | HYDPATEEF | 60.2 °C
23 | IYDEVVKL | 54.3 °C
24 | NYDEHISNF | 44.8 °C

Row | Sequence | thermal melting temperature
25 | AFDLSQVLF | 56.1 °C
26 | TFDVSILTI | 44.9 °C
27 | VLDDKDYFL | 57 °C
28 | IFDGNVAHI | 59.7 °C
29 | SFDTGFTSF | 48.1 °C
30 | SFDSALQSV | 56.4 °C
31 | TYDLQESNV | 57.5 °C
32 | TFDVAPSRLDF | 60.1 °C
33 | NFDDIKNGL | 52.1 °C
34 | LYDLVTEKM | 56.2 °C
35 | MFDKDVVML | 48.9 °C
36 | VYDPSLKTLL | 52.3 °C
37 | VFDKTLAEL | 58.9 °C
38 | YFDDLKGEM | 57.9 °C
39 | HYDEQQNFF | 53.5 °C
40 | VFDPVTKL | 48.3 °C
41 | IFDQSGTYL | 53.4 °C
42 | IYDVQHANL | 50.7 °C
43 | LFDDIDHNM | 52.6 °C
44 | MPDDLLTTL | 53.1 °C
45 | SYDPTIENTF | 54.9 °C
46 | FWDPSVNLF | 53.7 °C
47 | QYDEAVAQF | 56.7 °C

same assay, conditions: C1R-B*07:02

Row | Sequence | thermal melting temperature
48 | IFDRVLTEL | 54.7 °C
49 | RFDESMQVF | 58.5 °C
50 | VFDTAIAHL | 58.7 °C
51 | SFDLLPREF | 55.9 °C
52 | TFDSTIHF | 58 °C
53 | FFEEFGKL | 46.5 °C
54 | NFDNILNSF | 58.7 °C
55 | LFDLGGQYL | 44.5 °C
56 | FYDLYGGEKF | 48.5 °C
57 | AHDVDPIEL | 46.9 °C
58 | VFPKEPVEL | 52.2 °C
59 | KFDPVGEIL | 54.9 °C
60 | SWDIVVQRV | 49 °C
61 | SFDPSRTF | 52.8 °C
62 | AWDKEPVLV | 57.6 °C
63 | AWEERETIL | 56.3 °C
64 | FYEPQKGSIYL | 62.1 °C
65 | FLDLTEQEF | 60.6 °C
66 | TFDLTVVSY | 61.8 °C
67 | VFDVTAPNTF | 61.1 °C
68 | TFDPMTRQI | 57 °C
69 | HYDPATEEF | 58.2 °C
70 | IYDEVVKL | 51.6 °C
71 | NYDEHISNF | 48.9 °C

Row | Sequence | thermal melting temperature
72 | AFDLSQVLF | 56.5 °C
73 | TFDVSILTI | 47.2 °C
74 | VLDDKDYFL | 42.4 °C
75 | IFDGNVAHI | 59 °C
76 | SFDTGFTSF | 46.1 °C
77 | SFDSALQSV | 60.7 °C
78 | TYDLQESNV | 55.5 °C
79 | TFDVAPSRLDF | 62.2 °C
80 | NFDDIKNGL | 50.4 °C
81 | LYDLVTEKM | 60.7 °C
82 | MFDKDVVML | 54.6 °C
83 | VYDPSLKTLL | 52.4 °C
84 | VFDKTLAEL | 59.1 °C
85 | YFDDLKGEM | 59.4 °C
86 | HYDEQQNFF | 53.3 °C
87 | VFDPVTKL | 48.6 °C
88 | IFDQSGTYL | 56.4 °C
89 | IYDVQHANL | 53 °C
90 | LFDDIDHNM | 53.7 °C
91 | MPDDLLTTL | 63.4 °C
92 | SYDPTIENTF | 58.1 °C
93 | FWDPSVNLF | 52.4 °C
94 | QYDEAVAQF | 59.2 °C
